Reference: PubChem BioAssay (EPA / NIEHS)
Records with an inconclusive call do not appear. The source made the active and inactive calls. How the source made its calls: active means hit-call score of the fitted dose curve at least 0.9, where 1 is the maximum; inconclusive means response in the unintended direction; inactive means score below 0.9.

These compounds were tested against Bile acid receptor (Homo sapiens) (UniProt Q96RI1) (assay: NVS_NR_hFXR_Antagonist: NovaScreen (NVS) Nuclear Receptor Binding Assay for human Farnesoid X Receptor Antagonism (FXR) (AID 2283350)).
Bile acid receptor (Homo sapiens), sequence (Q96RI1 whole entry, looked up): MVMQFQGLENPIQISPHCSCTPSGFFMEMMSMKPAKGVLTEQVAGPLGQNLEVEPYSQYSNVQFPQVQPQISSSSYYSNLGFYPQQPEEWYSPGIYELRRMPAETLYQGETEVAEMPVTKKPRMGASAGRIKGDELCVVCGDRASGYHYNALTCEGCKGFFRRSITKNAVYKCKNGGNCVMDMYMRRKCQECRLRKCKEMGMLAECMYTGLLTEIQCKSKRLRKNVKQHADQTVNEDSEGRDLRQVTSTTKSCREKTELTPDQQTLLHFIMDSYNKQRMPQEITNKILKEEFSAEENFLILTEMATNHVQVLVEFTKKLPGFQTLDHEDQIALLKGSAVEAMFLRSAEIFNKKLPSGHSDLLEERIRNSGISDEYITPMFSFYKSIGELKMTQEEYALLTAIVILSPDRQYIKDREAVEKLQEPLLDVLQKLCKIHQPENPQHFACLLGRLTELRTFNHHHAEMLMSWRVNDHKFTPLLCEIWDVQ
Description: NVS_NR_hFXR_Antagonist is a biochemical, single-readout assay that uses extracted gene-proteins in a cell-free assay. Measurements were taken 1 hour after chemical dosing in a 384-well plate.NVS_NR_hFXR_Antagonist is one of one assay component(s) measured or calculated from the NVS_NR_hFXR_Antagonist assay. It is designed to make measurements of fluorescent resonance energy transfer, a form of binding reporter, as detected with fluorescent resonance energy transfer signals by Time-Resolved Fluorescence Resonance Energy Transfer (TR-FRET) technology.Data from the assay component NVS_NR_hFXR_Antagonist was analyzed into 1 assay endpoint. This assay endpoint, NVS_NR_hFXR_Antagonist, was analyzed in the positive analysis fitting direction relative to DMSO as the negative control and baseline of activity. Using a type of binding reporter, loss-of-signal activity can be used to understand changes in the binding as they relate to the gene NR1H4. Furthermore, this assay endpoint can be referred to as a primary readout, because the performed assay has only produced 1 assay endpoint. To generalize the intended target to other relatable targets, this assay endpoint is annotated to the nuclear receptor intended target family, where the subfamily is non-steroidal.
Binding assays used specific radioligands (tritiated, iodinated) with non-radioactive competitive displacement ligands in agonist or antagonist protocols (as indicated) and various reference compounds and inhibitors to titrate specific binding to receptors and transporters. Most enzyme assays (CYPs, kinases, phosphatases, proteases, HDACs) used recombinant protein and specific substrates (fluorescence mostly, some colorimetric and radioactive) and inhibitors, followed by a biochemical separation of substrate and product. All assays for the biochemical HTS were initially run in duplicate at a single concentration (10 uM for CYP450 assays and 25 uM for all others). […] Each assay was run with positive and negative controls, and concurrent controls on every plate. The follow-up (secondary) screen tested active chemical-pairs in concentration series, as well as a few additional assays not tested in the primary screen, some selected negative inactives, and several cases re-run in the concentration series for confirmatory purposes.
With `CCCCCCCCCCCCc1ccccc1S(=O)(=O)O` the AC50 was 12.2 µM (active). For `CC(C)CCCCCCOC(=O)CCCCC(=O)OCCCCCCC(C)C`, the outcome was “inactive”. With `CC[C@H](c1ccc(O)cc1)[C@@H](CC)c1ccc(O)cc1` the AC50 was 8.83 µM (active). For `CC(O)CO` (stereo not given), the outcome was “inactive”. `CCC(=C(c1ccc(O)cc1)c1ccc(OCCN(C)C)cc1)c1ccccc1` was tested, and the outcome was “inactive”. With `CCCCC(CC)COC(=O)CCCCC(=O)OCC(CC)CCCC` (stereo not given) the outcome was “inactive”. `c1ccc2cc3c(ccc4ccccc43)cc2c1` was tested, and the outcome was “inactive”. `CN1CCN(c2ccccc2/C=C2\SCCN(c3ccc(Cl)c(Cl)c3)C2=O)CC1` was tested, and the outcome was “inactive”. `O=C(OCCOCCOC(=O)c1ccccc1)c1ccccc1` was tested, and the outcome was “inactive”. In the case of `CC#C[C@]1(O)CC[C@H]2[C@@H]3CCC4=CC(=O)CCC4=C3[C@@H](c3ccc(N(C)C)cc3)C[C@@]21C`, the outcome is reported as “inactive”.
